Hits are enriched below; roughly 3.7% of the tested compounds scored in any of these assays.
Sm TGR block – blocks Schistosoma mansoni thioredoxin glutathione reductase | purified TGR, DTNB reduction, TNB absorbance 405 nm | Potency, µM (doses to about 114 µM), most hits filed as inhibitors | Q962Y6 | hit rate 3% among 360,000; also: nearly all actives have a fitted effect of over 60% in size
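First, TGR (20 nM dispensed) and NADPH were mixed with compound. Second, a 15 min room-temperature incubation followed. Third, further NADPH and then DTNB were added to start the reaction. Finally, TNB absorbance was monitored kinetically.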
TbPYK inhibitor – T. brucei pyruvate kinase inhibition | TbPYK enzyme, Kinase-Glo Plus ATP luminescence, 45 min | Potency, µM (top dose mostly 76.8 µM), hits mostly inhibitors | hit rate 0.12% among 410,000 | AID 624173; also: nearly all actives have a fitted effect of over 50% in size
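Readout: single end-point luminescence (Kinase-Glo Plus, 10 min). Reaction conditions were TbPYK/substrate plus 130 uM ADP, 45 min at RT, pH 7.2 TEA buffer. No-enzyme wells served as controls, and data were normalized before concentration-response fitting.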
FMDV inh – antivirals against foot and mouth disease virus. Potency, µM (top dose mostly 57.9 µM), usual class: inhibitors. hit rate 1.2% among 410,000. FMDV antiviral cell-based qHTS; calls by dose curve; tested in HEK293T cells; also: read-out not given here; nearly all actives have a fitted effect of over 45% in size
RE007 growth inh – less growth of the S. pombe RE007 Vpr strain; hit rate 0.21% among 360,000; Potency, µM (titrated, usually from 92.2 µM), actives largely listed as inhibitors; S. pombe RE007 Vpr strain, BacTiter-Glo ATP luminescence, 24 h; active = well fitted falling curve with a large enough effect; inconclusive = small, poorly fitted or top-dose-only effect; inactive = no such curve, though single readings can be large or run the other way; also: nearly all actives have a fitted effect of over 50% in size
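Fission yeast RE007 carrying one integrated HIV-1 vpr copy, seeded at OD 0.01 in PMG+AL medium with 23 nL pinned compound. Grown 24 h at 30 degrees; viability read by BacTiter-Glo luminescence after 5 min.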
A number is an active result; 0 = inactive; ? = inconclusive; - = no result shown; [ ] = remark or other dose. Unless noted, calls follow the shape of the dose curve; as a rule, active = well fitted curve in the direction sought with a large enough effect; inconclusive = small, poorly fitted or top-dose-only effect, or another doubt; inactive = no such curve, though single readings can be large; an effect the other way counts as inactive or inconclusive.

SMILES	Sm TGR block	TbPYK inhibitor	FMDV inh	RE007 growth inh
O=C1CC(N2CCN(c3ccc(Cl)cc3)CC2)C(=O)N1c1ccccc1 (centres undefined)	?	0	0	?
CCCc1c(OCC(O)COc2ccc3c(=O)cc(C(=O)O)oc3c2CCC)ccc(C(C)=O)c1O (centres undefined)	-	-	0	-
O=[N+]([O-])c1cc(-c2ccc([As](=O)(O)O)cc2)ccc1[As](=O)(O)O	8.9µM	-	-	-
COc1cccc(NC(=O)c2cc(-c3ccccn3)nc3ccccc23)c1	0	0	0	0
COCC(=O)N1CCCC(C(=O)c2ccc(-c3ccccc3)cc2)C1 (centres undefined)	28µM	0	0	0
COc1ccccc1NC(=O)CCCCCN1C(=O)c2cccc([N+](=O)[O-])c2C1=O	0	0	0	0
CC(=O)c1ccc(S(=O)(=O)NCCCC(=O)N(C)Cc2ccc3c(c2)OCO3)cc1	16µM	0	0	0
CN1CCN(C(=O)Nc2ccccc2CC[N+](=O)[O-])CC1	32µM	0	0	0
COc1ccc(C2=C(Nc3ccc(C)c(C)c3)c3ccccc3C2=O)cc1	0	0	0	-
COc1ccc(C2C(O)C(c3c[nH]c4ccccc34)=NN2C(=O)CCl)cc1 (centres undefined)	8.91µM	0	17.8µM	0
Oc1c(C=NCc2ccccc2)sc2ccccc12	0	0	0	0
COc1cccc(CNc2ncnc3sc(C(=O)N4CC5CCC4C5)c(C)c23)c1OC (centres undefined)	-	-	0	-
CCCCOc1ccc(Br)cc1CSC(=N)N	0	0	13µM	0
Cc1nnc(SCC2=C(C(=O)O)N3C(=O)C(NC(=O)Cn4nc(C(F)F)cc4C)C3SC2)s1 (centres undefined)	40µM	0	0	0
O=C1OC(Nc2nc(-c3ccc(F)cc3)cs2)c2ccccc21 (centres undefined)	3.98µM	0	0	0
CC(=O)OCC1=C(C(=O)O)N2C(=O)C(NC(=O)Cn3nc(C(F)F)c(Cl)c3C)C2SC1 (centres undefined)	22µM	0	0	0
COc1ccc(OC)c(CN2C[C@H](Sc3ccc(F)cc3)C[C@H]2C(=O)N(C)C)c1	-	-	0	-
CC1=NN(c2ccccc2)C(=O)/C1=C\C=C\c1ccccc1	0	0	22µM	0
COc1cccc(C2(CC(=O)N3CCC(c4nc5ccc(F)cc5[nH]4)CC3)CC(=O)N(C)C2=O)c1 (centres undefined)	-	-	0	-
COc1cccc(-c2cn3nc4c(nc3n2)CCCC4)c1	?	?	0	?
O=C1CC(c2ccccc2)CC(=O)C1CS(=O)(=O)c1ccccc1 (centres undefined)	0.71µM	0	0	0
C=CCc1ccc(OCCCCNC2CCCC2)c(OC)c1	0	0	0	0
O=C(Oc1ccccc1)N1CCC2(CCCN(c3ccc(-c4ccccc4)cc3)C2)CC1	-	0	0	-
Nc1cc(-c2ccncc2)c[nH]c1=O	40µM	?	0	0
COc1ccc(C2=C(Nc3ccc(Br)c(C)c3)c3ccccc3C2=O)cc1	0	0	28µM	-
SMILES	Sm TGR block	TbPYK inhibitor	FMDV inh	RE007 growth inh
COc1ccc(NC(=O)c2cccc(N3CCCS3(=O)=O)c2)cc1OC	0	0	0	-
COc1cc2[nH]c(C(=O)N(C)Cc3ccccc3)cc2c(OC)c1OC	0	0	0	0
CCOP(=O)(Cc1cc(C(C)=O)c(C)o1)OCC	39.8µM	?	0	0
COc1ccc(N2CCN(C(=O)COc3ccccc3C#N)CC2)cc1	0	0	0	-
Oc1cccc(N2Cc3ccccc3C2)c1	10µM	0	0	0
CCOCCCn1c(-c2ccc(Cl)cc2)n[nH]c1=S	0	8.9µM	0	0
COc1ccc(-c2nnc(SCC(=O)N(Cc3ccccc3)C(C)(C)C)o2)cc1OC	0	0	11µM	0
COC(=O)[C@@H]1CCCN1Cc1ccc2c(c1)CN(Cc1ccccc1C)CCO2	-	-	0	-
O=[N+]([O-])c1ccc(S(=O)(=O)N2CCn3cccc3C2c2ccccc2F)cc1 (centres undefined)	35µM	0	?	-
COc1ccc(C2CC(=O)N(CC(=O)Nc3ccc(C(F)(F)F)cc3)c3ccccc3S2)cc1 (centres undefined)	0	0	0	-
O=C1c2ccccc2C(=O)N1CCCCN(C(=O)c1ccco1)c1ccc(Cl)cc1	0	0	?	0
CC(C)N(CC#CC(O)(c1ccccc1)c1ccccc1)CCO	0	0	0	0
CCOc1ccc(C(NC(C)=O)c2ccc(OC)c(OC)c2)cc1 (centres undefined)	0	0	0	0
CCOc1ccc(OCc2ccc(C(=O)O)o2)cc1	0	0	8.9µM	0
COc1cc(CCNC2=CC(=O)c3ncccc3C2=O)ccc1O	-	0	40µM	0
COC(=O)c1ccc(CN2CCOc3ccc(C(O)c4cccnc4)cc3C2)cc1 (centres undefined)	-	-	0	-
CC(C)(Cl)[N+](=O)[O-]	0	0	0	0
COc1cc(/C=C2/C(=O)c3cccc([N+](=O)[O-])c3C2=O)c(Br)cc1O	35µM	?	3.5µM	0
Oc1ccc(N2Cc3ccccc3C2)cc1	22µM	0	0	0
CCN(CC)CC#CCC(O)(c1ccccc1)c1ccccc1	0	0	0	0
Cc1ccc2nc(NC(=S)NC(=O)c3ccc(OC(C)C)cc3)sc2c1	0.71µM	0	0	0
COc1ccccc1OCC(=O)NCC1(N2CCOCC2)CCCCC1	0	0	0	-
COC(=O)c1ccc(N2C(=O)Cc3cc(OC)c(OC)cc3C2c2ccc(F)cc2)cc1 (centres undefined)	0	0	0	-
CN(C)c1ccc(C=C2C(=O)NC(=S)NC2=O)cc1[N+](=O)[O-]	?	?	40µM	0
O=C(/C=C/c1ccc(O)c(O)c1)OC(Cc1ccc(O)c(O)c1)C(=O)O (centres undefined)	35µM	?	0	0
SMILES	Sm TGR block	TbPYK inhibitor	FMDV inh	RE007 growth inh
CCCNS(=O)(=O)c1ccc(CCC(=O)Nc2ccc3c(c2)OCO3)cc1	0	0	0	0
CS(=O)(=O)N1CCC2(CCCN(Cc3ccc(C#N)cc3)C2)CC1	-	0	0	-
Cn1ncc2c(N3CCN(c4ccc(F)cc4)CC3)ncnc21	0	0	?	-
CCC(Sc1ncnc2sc3c(c12)CCCC3)C(=O)OC(C)C (centres undefined)	0	0	0	-
CCOCCn1ccc2c(OCC(=O)NCc3ccc(F)cc3)cccc2c1=O	0	0	0	-
Cc1ccc(C2(c3ccccc3)NC(=O)N(CC(=O)N3CC(=O)Nc4ccccc43)C2=O)cc1C (centres undefined)	0	0	0	0
O=C1NC(=O)N(c2ccccc2)C(=O)/C1=C\C=C\c1ccccc1	14µM	?	13µM	0
Cc1ccccc1-n1nnnc1Sc1nnnn1-c1ccccc1	0	0	8.9µM	0
Cc1cc(-c2ccc(N=Nc3ccc4c(S(=O)(=O)O)cc(S(=O)(=O)O)c(N)c4c3O)c(C)c2)ccc1N=Nc1ccc2c(S(=O)(=O)O)cc(S(=O)(=O)O)c(N)c2c1O	-	?	31.6µM	-
O=C(O)c1ccccc1C(=O)Nc1ccc(Oc2cccc(C(F)(F)F)c2)nc1	?	0	3.2µM	0
